# The source made the active and inactive calls.
# What was measured:
# Albumin (Bos taurus) = Albumin (Bos taurus) (UniProt P02769); assay: compounds binding labelled BSA control protein – biochemical, small-molecule microarray, Alexa647 label, 635/667 nm fluorescence, artefact control for SMM control protein annotation, profiling panel (AID 1118); conditions: BSA-A647 binding, fluorescence 635 nm, higher = more signal;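 further: score merges 667 nm emission intensity and signal-to-noise per printed compound spot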
# Albumin (Bos taurus), sequence (P02769 whole entry, looked up): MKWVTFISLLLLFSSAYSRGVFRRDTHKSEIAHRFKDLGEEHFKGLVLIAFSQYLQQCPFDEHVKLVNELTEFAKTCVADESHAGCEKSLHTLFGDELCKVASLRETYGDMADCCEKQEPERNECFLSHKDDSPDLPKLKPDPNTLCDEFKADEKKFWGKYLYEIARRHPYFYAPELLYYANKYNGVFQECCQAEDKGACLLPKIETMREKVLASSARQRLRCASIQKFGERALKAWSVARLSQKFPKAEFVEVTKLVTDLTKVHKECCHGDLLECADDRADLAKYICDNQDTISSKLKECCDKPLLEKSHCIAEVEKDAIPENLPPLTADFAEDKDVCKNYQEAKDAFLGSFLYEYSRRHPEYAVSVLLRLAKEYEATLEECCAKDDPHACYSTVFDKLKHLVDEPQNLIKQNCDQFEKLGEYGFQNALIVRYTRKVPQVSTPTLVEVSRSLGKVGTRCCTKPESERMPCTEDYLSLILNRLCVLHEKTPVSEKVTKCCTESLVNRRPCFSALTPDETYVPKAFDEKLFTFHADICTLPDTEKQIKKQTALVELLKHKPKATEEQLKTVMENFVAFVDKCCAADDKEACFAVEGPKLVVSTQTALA
# [1] = probe aXIP binding to arrayed compounds – biochemical, NeuroSMM set, 635/667 nm fluorescence, primary screen (AID 1119); conditions: small-molecule microarray, higher = more signal, called active from +8 up or from −8 down;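 further: probe is the protein aXip251-270 applied at 1 µg/mL to compound-printed slides; binding of probe to printed compounds measured as 667 nm fluorescence plus signal to noise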
# [2] = probe aNOTCH3 binding on compound microarray – biochemical, small-molecule microarray, 635/667 nm fluorescence, primary screen (AID 1120); conditions: higher = more signal;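 further: probe is a biotin-tagged antibody raised against NOTCH3 rather than NOTCH3 protein; score merges spot fluorescence near 667 nm with spot signal to noise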
# [3] = probe aNOTCH2 binding on compound microarray – biochemical, small-molecule microarray, 635/667 nm fluorescence, primary screen (AID 1121); conditions: higher = more signal;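 further: score merges feature fluorescence read at 667 nm with its signal to noise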
# [4] = molecular target: Carbonic anhydrase 2 (Homo sapiens) (UniProt P00918); assay: compounds binding carbonic anhydrase 2 – biochemical, small-molecule microarray, Alexa647-labelled CAII, profiling panel (AID 1122); conditions: CAII-A647 binding fluorescence, higher = more signal
# [5] = COS7 lysate on small-molecule microarray, probe aHis, 635 nm (AID 1123); conditions: COS7 cell lysate, fluorescence, higher = more signal;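 further: z-score combines 667nm fluorescence intensity with signal-to-noise per printed compound spot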
# [6] = probe aLAP1 signal on lysate-treated microarray – cell lysate, small-molecule microarray, COS7 lysate, primary screen (AID 1124); conditions: probe aLAP1, fluorescence, higher = more signal;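 further: lysate comes from COS7 cells expressing LAP1 and is applied at 0.3 µg/mL; score merges spot fluorescence near 667 nm with signal-to-noise over triplicate slides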
# Sam68 (KHDRBS1) = assay: compounds binding KHDRBS1 protein – biochemical, small-molecule microarray, 635 nm fluorescence, primary screen (AID 1125); conditions: higher = more signal;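 further: score merges 667 nm channel intensity with signal to noise over triplicate slides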
# [7] = test system: Chordin-like protein 2 (CHRDL2); assay: compounds binding chordin-like 2 – biochemical, small-molecule microarray, 635 nm fluorescence, primary screen (AID 1126); conditions: fluorescence 635 nm, higher = more signal;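 further: printed compound slides probed with Chrdl2 protein at 4 µg/mL for 1 h at 4 C; score merges 667 nm emission intensity with signal to noise over three replicate slides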
# [8] = molecular target: Concanavalin-A (Canavalia ensiformis) (UniProt P02866); assay: compounds binding concanavalin A lectin – biochemical, small-molecule microarray, Alexa647 label, 635 nm, artefact control for SMM control protein annotation, primary screen (AID 1127); conditions: ConA-A647 binding fluorescence, higher = more signal;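 further: z combines 667 nm emission intensity with signal-to-noise across three replicate slides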
# Concanavalin-A (Canavalia ensiformis), sequence (P02866 whole entry, looked up): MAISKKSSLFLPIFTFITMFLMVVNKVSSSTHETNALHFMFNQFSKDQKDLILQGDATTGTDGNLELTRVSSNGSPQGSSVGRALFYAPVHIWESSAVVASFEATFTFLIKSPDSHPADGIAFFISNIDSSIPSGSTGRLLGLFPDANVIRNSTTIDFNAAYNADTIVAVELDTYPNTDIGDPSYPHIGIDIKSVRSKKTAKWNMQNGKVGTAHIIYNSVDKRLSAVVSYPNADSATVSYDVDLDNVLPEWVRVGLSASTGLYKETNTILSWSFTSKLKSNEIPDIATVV
# [9] = compounds binding Alexa647 anti-His antibody – biochemical, small-molecule microarray, 635 nm fluorescence, artefact control for SMM control protein annotation, primary screen (AID 1128); conditions: higher = more signal;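 further: score merges feature fluorescence with signal-to-noise for each printed compound spot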
# [10] = test system: Human papillomavirus type 1a E7 protein (residues 1-88); assay: HPV1a E7 small-molecule binders, primary screen, biochemical, small-molecule microarray, residues 1-88, 635 nm (AID 1129); conditions: small-molecule microarray binding, fluorescence 635 nm; higher = more signal
# [11] = molecular target: Focal adhesion kinase 1 (Homo sapiens) (UniProt Q05397); assay: PTK2 protein binding on printed compound slides – biochemical, small-molecule microarray, 635/667 nm fluorescence, BSA, DTT, primary screen (AID 1130); conditions: 635 nm fluorescence, higher = more signal;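 further: composite of spot emission at 667 nm and signal to noise over triplicate slides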
# Focal adhesion kinase 1 (Homo sapiens), sequence (Q05397 whole entry, looked up): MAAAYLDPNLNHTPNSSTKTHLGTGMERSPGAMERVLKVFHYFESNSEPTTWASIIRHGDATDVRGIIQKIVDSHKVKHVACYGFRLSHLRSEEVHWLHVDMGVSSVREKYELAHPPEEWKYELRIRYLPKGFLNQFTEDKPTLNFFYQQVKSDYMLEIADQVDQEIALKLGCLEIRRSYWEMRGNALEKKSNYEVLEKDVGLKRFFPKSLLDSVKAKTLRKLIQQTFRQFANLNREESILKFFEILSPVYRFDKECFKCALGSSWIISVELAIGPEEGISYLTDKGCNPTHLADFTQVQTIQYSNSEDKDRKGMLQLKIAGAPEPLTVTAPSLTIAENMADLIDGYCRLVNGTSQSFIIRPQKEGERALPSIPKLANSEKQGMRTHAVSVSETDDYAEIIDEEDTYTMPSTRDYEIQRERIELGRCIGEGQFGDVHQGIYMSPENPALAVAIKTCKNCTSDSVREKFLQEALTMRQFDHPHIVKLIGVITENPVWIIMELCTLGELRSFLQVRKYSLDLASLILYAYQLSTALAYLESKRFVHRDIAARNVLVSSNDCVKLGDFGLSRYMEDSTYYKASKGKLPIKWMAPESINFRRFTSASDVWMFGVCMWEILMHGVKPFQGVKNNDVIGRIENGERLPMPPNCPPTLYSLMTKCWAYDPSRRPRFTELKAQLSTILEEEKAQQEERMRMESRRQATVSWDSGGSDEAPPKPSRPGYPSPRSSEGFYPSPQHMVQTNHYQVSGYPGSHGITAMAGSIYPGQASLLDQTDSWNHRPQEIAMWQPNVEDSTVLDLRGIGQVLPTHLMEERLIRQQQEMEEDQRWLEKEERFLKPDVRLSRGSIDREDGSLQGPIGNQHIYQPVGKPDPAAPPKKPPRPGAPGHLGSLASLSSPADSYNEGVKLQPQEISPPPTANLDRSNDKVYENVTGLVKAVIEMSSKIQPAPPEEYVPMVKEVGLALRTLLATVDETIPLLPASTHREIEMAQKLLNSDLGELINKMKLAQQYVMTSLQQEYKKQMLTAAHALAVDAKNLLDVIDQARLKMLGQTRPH
# [12] = test system: Fibrinogen (Alexa647-labelled); assay: Alexa647-fibrinogen binding to printed small molecules – biochemical, small-molecule microarray, 635/667 nm fluorescence, artefact control for SMM control-protein annotation, profiling panel (AID 1131); conditions: fibrinogen-A647 binding fluorescence, higher = more signal;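 further: z-score merges 667 nm fluorescence with per-spot signal-to-noise over triplicate slides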
# [13] = molecular target: Follistatin (Homo sapiens) (UniProt P19883); assay: FST protein binding to printed compounds – biochemical, small-molecule microarray, 635/667 nm fluorescence, primary screen (AID 1132); conditions: 635 nm fluorescence, higher = more signal
# Follistatin (Homo sapiens), sequence (P19883 whole entry, looked up): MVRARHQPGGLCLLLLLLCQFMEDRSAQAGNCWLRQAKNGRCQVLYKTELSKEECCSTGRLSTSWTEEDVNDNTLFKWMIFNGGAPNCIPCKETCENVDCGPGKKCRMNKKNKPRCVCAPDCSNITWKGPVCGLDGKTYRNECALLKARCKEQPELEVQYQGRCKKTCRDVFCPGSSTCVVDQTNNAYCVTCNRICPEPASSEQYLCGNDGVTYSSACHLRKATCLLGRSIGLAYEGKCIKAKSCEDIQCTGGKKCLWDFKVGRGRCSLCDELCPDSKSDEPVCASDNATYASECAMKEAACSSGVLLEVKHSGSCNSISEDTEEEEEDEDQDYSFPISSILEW
# [14] = molecular target: Fibroblast growth factor 2 (Homo sapiens) (UniProt P09038); assay: basic fibroblast growth factor binding to printed compounds – biochemical, small-molecule microarray, 635/667 nm fluorescence, primary screen (AID 1133); conditions: FGF2, fluorescence 635/667, higher = more signal
# Fibroblast growth factor 2 (Homo sapiens), sequence (P09038 whole entry, looked up): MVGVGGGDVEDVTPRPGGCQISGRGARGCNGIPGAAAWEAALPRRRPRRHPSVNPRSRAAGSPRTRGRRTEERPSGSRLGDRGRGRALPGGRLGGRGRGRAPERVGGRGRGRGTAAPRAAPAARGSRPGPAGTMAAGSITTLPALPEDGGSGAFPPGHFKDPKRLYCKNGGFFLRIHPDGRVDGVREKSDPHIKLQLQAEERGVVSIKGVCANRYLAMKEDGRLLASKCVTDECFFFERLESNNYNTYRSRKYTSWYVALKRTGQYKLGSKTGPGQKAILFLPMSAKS
# [15] = JC-1 mitochondrial potential readout, lung cancer cells – cell-based, A549, JC-1 fluorescence, basal, 24 h, 100 nL, profiling panel (AID 1138); conditions: higher = more signal;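 further: A549 lung adenocarcinoma cells under basal conditions with no added stimulus; test concentration not given here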
# Lefty1 = Lefty1 protein binding to printed compounds – biochemical, small-molecule microarray, 635/667 nm fluorescence, primary screen (AID 1139); conditions: fluorescence 635/667, higher = more signal
# [16] = test system: wheat germ agglutinin (Triticum aestivum), Alexa647-labelled; assay: Alexa647-WGA lectin binding to printed small molecules – biochemical, small-molecule microarray, 635/667 nm fluorescence, artefact control for SMM control-protein annotation, profiling panel (AID 1140); conditions: WGA-A647 binding, 635 nm fluorescence, higher = more signal;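 further: score merges 667 nm feature emission with signal to noise over triplicate slides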
# [17] = molecular target: Luciferin 4-monooxygenase (Photinus pyralis) (UniProt P08659); assay: inhibition of purified Photinus pyralis luciferase – biochemical, luminescence, purified enzyme, 2006 set, primary screen (AID 1141); conditions: purified firefly luciferase, SteadyGlo luminescence, 30 min; higher = more signal, called active from +8 up or from −8 down;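 further: cell-free assay with purified firefly luciferase at 100 ng per well in PBS; test concentration not given here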
# Luciferin 4-monooxygenase (Photinus pyralis), sequence (P08659 whole entry, looked up): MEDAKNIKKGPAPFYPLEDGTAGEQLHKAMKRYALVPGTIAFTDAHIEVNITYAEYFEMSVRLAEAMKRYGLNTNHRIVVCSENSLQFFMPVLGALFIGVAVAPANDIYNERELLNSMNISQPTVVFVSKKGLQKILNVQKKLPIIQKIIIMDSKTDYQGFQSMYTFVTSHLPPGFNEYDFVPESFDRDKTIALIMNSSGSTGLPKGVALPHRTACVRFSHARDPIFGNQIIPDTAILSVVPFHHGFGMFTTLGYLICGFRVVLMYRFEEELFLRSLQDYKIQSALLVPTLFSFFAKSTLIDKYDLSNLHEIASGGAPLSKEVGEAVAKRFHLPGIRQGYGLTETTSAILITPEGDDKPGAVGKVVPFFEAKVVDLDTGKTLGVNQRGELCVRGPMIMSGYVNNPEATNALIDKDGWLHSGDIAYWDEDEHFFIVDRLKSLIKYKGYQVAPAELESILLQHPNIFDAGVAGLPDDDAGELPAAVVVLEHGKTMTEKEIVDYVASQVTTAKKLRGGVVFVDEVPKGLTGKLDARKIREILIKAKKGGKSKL
Compound,composite z-score (Albumin (Bos taurus)),composite Z-score [1],composite z-score [2],composite z-score [3],composite z-score [4],composite z-score [5],composite z-score [6],composite z-score (Sam68 (KHDRBS1)),composite z-score [7],composite z-score [8],composite z-score [9],composite z-score [10],composite z-score [11],composite z-score [12],composite z-score [13],composite z-score [14],z-score [15],composite z-score (Lefty1),composite z-score [16],z-score [17]
CCC(CC)C(O)C1C=CC2C(=O)N(c3ccccc3)C(=O)C2N1Nc1ccccc1F (stereo not given),0.86,0.204 (inactive),0.188,0.001,0.604,1.83,0.261,0.865,0.118,0.949,1.62,1.16,0.869,0.94,0.337,-0.557,-0.231,0.128,0.416,0.211 (inactive)
COCCOC(=O)N1C(=O)[C@@]2(c3ccccc31)[C@H](c1ccc(O)cc1)N1[C@H](c3ccccc3)[C@H](c3ccccc3)OC(=O)[C@H]1[C@@H]2C(=O)N1CCCCCCC1,0.46,4.53 (inactive),1.98,0.851,0.863,3.62,1.18,1.3,1.58,1.14,2.71,1.21,0.791,0.941,1.46,1.74,-1.16,1.72,1.43,0.171 (inactive)
CC(C)C(CO)N1C(=O)[C@@H]2C3C(=O)OCCC/C=C\[C@H]3OC23C=CCN(Cc2ccccc2)C(=O)[C@@H]13 (stereo not given in full),-1.25,-0.157 (inactive),-0.159,-0.11,0.902,0.708,1.5,-0.173,-1.11,-1.67,-1.18,-0.359,-0.0926,-2.51,-0.908,-0.591,1.21,-0.524,-1.2,-0.59 (inactive)
C=CC[C@@]12N=C(c3ccc(OCCCO)cc3)O[C@@H]1c1ccccc1N(CCC)C2=O,0.727,0.414 (inactive),0.0968,-0.0617,0.326,2.73,-0.227,1.29,1.24,1.06,2.58,1.22,0.359,0.512,1.52,1.72,2.58,1.31,0.777,-2.23 (inactive)
O=C(NCc1ccccc1)[C@@H]1c2ccccc2C(=O)N(Cc2cc(C(F)(F)F)cc(C(F)(F)F)c2)[C@H]1c1ccc(CO)cc1,-0.432,-0.46 (inactive),0.104,-0.008,0.185,1.55,0.92,1.3,0.755,0.609,0.618,1.14,0.576,0.638,1.36,1.06,0.473,0.991,0.452,1.14 (inactive)
CC(C)(C)N1CC=CC23O[C@@H]4/C=C\CCCOC(=O)C4[C@H]2C(=O)N(CCCCCO)[C@@H]3C1=O (stereo not given in full),-1.58,0.794 (inactive),-0.349,-0.126,0.941,-0.584,0.566,-0.484,-1.46,-1.46,-1.23,-0.75,-0.716,-0.865,-1.06,-0.594,-0.137,-1.4,-0.408,0.215 (inactive)

# — PubChem BioAssay
